IL-1B inflam inh: blocks inflammasome-driven IL-1 beta release. activity change, % at 57.5 µM. THP-1 LPS/ATP IL-1B secretion, AlphaLISA, 16 h; hits give low values. hit rate 4.7% among 360,000; in the data active = activity change below about -50%; inconclusive = mostly about -30% to -49%
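Secreted IL-1B measured by AlphaLISA bead assay after 16 h compound exposure of THP-1 cells; compounds (final up to 57.5 uM) added 1 h before LPS (250 ng/mL) and ATP (1.25 mM) stimulation; lower signal means less secretion.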
TDP1 cell noCPT: qHTS for Inhibitors of human tyrosyl-DNA phosphodiesterase 1 (TDP1): qHTS in cells in absence of CPT; DT40 Tdp1-/- hTDP1 cells, no CPT, ATP luminescence, 48 h; Potency, µM (titrated, usually from 46.2 µM), usual class: inhibitors; hit rate 15% among 420,000; AID 686978, 2013; also: nearly all actives have a fitted effect of over 55% in size
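A cellular qHTS used chicken DT40 cells lacking endogenous Tdp1 but carrying stably transfected human TDP1. Compounds were applied without camptothecin, and cell growth kinetics were judged by ATP-dependent luminescence after ≥48 hr.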
RORg inh: blocks mouse ROR gamma transcriptional activity; hit rate 5.4% among 310,000; Drosophila S2 Gal4-RORgamma UAS-luciferase reporter, 20 h; P51450; Potency, µM (top dose mostly 53.6 µM), actives largely listed as inhibitors; also: nearly all actives have a fitted effect of over 60% in size
Target sequence (P51450 whole entry, looked up, the tested form may be a part): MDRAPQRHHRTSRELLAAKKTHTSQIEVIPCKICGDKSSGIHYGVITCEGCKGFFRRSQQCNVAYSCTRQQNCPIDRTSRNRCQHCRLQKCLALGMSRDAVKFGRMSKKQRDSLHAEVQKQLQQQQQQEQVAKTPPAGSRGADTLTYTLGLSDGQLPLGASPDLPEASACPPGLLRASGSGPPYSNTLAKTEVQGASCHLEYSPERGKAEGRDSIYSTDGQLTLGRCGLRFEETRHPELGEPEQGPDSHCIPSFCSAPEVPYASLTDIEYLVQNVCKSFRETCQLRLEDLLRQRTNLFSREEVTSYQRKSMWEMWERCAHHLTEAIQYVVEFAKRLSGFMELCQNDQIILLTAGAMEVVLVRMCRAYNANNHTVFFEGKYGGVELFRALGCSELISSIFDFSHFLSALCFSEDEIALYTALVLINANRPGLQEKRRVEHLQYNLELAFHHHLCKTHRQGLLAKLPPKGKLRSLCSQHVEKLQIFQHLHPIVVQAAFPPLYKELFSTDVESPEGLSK
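In this cell-based reporter format, copper sulfate (700 uM final) drives Gal4–ROR gamma fusion expression from a metallothionein promoter in Drosophila Schneider cells; compounds preincubated 1 hr, reporter read after 20 hr at ambient temperature.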
LDHA block: LDHA (human) enzyme inhibition. P00338. purified LDHA, NADH/diaphorase-resazurin fluorescence; hits give low values. activity change, % (values are at about 110 or 230 µM). hit rate 0.15% among 480,000; in the data active = activity change below about -30%; inconclusive = mostly about -25% to -30%
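Enzyme activity of human lactate dehydrogenase 5 (2 nM; 0.06 mM NADH, 0.2 mM pyruvate, 5 min, RT) is measured via a resazurin/diaphorase fluorescence readout of residual NADH.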
TDP1 cell CPT: growth inhibition of DT40 Tdp1-/-;hTDP1 cells with camptothecin (screen for TDP1 inhibitors). chicken DT40 Tdp1-/-;hTDP1 cells + 20 nM CPT, ATP luminescence, 48 h. Potency, µM (highest dose often 46.2 µM), usual class: inhibitors. hit rate 12% among 420,000; also: nearly all actives have a fitted effect of over 55% in size
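Chicken DT40 Tdp1-/- cells stably complemented with human TDP1 were seeded at 400 cells/well in medium containing 20 nM camptothecin, exposed to pin-transferred compounds, and grown at 37 °C for at least 48 hr. Viability was read as ATP luminescence.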
Gal4-VP16 FLuc: Gal4-VP16 reporter inhibition counter-screen | Potency, µM (doses to about 53.6 µM), actives largely listed as inhibitors | hit rate 3.5% among 310,000 | AID 2546 | Drosophila S2 Gal4-VP16 UAS-luciferase, luminescence, 20 h;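 also: Gal4-VP16 expression switched on by copper sulfate through the metallothionein promoter; nearly all actives have a fitted effect of over 50% in size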
Numbers stand for hits; – = inactive; ? = inconclusive; · = no result shown; [ ] = another dose, or the depositor's remark. Shown are actives, neighbours in structure and some others; about 18% of the full set was active somewhere. Unless noted, calls follow the shape of the dose curve; as a rule, active = well fitted curve in the direction sought with a large enough effect; inconclusive = small, poorly fitted or top-dose-only effect, or another doubt; inactive = no such curve, though single readings can be large; an effect the other way counts as inactive or inconclusive.

SMILES | IL-1B inflam inh | TDP1 cell noCPT | RORg inh | LDHA block | TDP1 cell CPT | Gal4-VP16 FLuc
C/C(=N\NC(=O)c1ccc(N2CCCC2=O)cc1)c1ccccc1 | – | – | – | – | – | –
COc1ccccc1NC(=O)CSc1nc2c(oc3ccccc32)c(=O)n1-c1ccc(C)cc1 | · | 8.2µM | · | – | 18µM | ·
COc1ccc(-c2cc(OC(=O)c3ccccc3Cl)c3c(C)oc(C)c3c(=O)c2)cc1OC | · | ? | · | – | 23µM | ·
COc1ccc(C(=O)Nc2ccc3nc(C)[nH]c3c2)c(OC)c1 | · | · | · | – | · | ·
COc1ccc2[nH]c3c(c2c1)CCN1C(=O)N([C@@H](C)C(=O)NC2CCN(Cc4ccccc4)CC2)C(=O)[C@]31C | – | 16.4µM | – | – | 16.4µM | –
COc1cccc(CNC(=O)c2ccc(CSc3nc4ccncc4n3Cc3cccc(C)c3)cc2)c1 | · | 16µM | · | – | 21µM | ·
COc1ccc(-n2nc3ccc(NC(=O)c4ccc(-c5cc(Cl)ccc5Cl)o4)cc3n2)cc1 | · | ? | · | – | – | ·
COc1ccccc1CCNC(=O)Cn1nc(C(N)=O)c2ccccc2c1=O | · | · | · | – | · | ·
Cn1nnnc1SCCNCc1ccccc1OCc1ccccc1Cl | -50.4 | 13µM | ? | – | ? | ?
COc1ccccc1OCCSc1nnc(C)n1-c1ccccc1 | – | – | – | – | – | –
Cc1ccc(Cn2c(CCNC(=O)c3cccc(C)c3)nc3ccccc32)cc1 | · | ? | · | – | 18µM | ·
COc1cc(CNc2ccc(N3CCCC3)cc2)cc(Cl)c1OC | ? | 2.59µM | – | – | 2.31µM | –
O=C1c2[nH]nc(-c3ccccc3O)c2C(c2ccc(F)cc2)N1CCO (stereo unspecified) | · | ? | · | – | ? | ·
O=C(NC1CCCCCC1)c1ccc(Cl)c(S(=O)(=O)N2CCOCC2)c1 | – | 29µM | – | – | ? | –
CCN(C[C@H]1N[C@@](Cc2ccccc2)(C(=O)OC)[C@H]2C(=O)N(Cc3ccccc3)C(=O)[C@@H]12)S(=O)(=O)c1ccc(OC)cc1 | – | ? | · | – | ? | ·
COc1ccc(C(=O)c2ccc([N+](=O)[O-])cc2Cl)cc1 | – | ? | – | – | – | –
N=C1N(c2ccccc2)C(=S)C(=Nc2ccccc2)N1c1ccccc1 | – | 13µM | · | – | 18.4µM | ·
CCCCn1c(=O)n(CC(=O)Nc2ccc(OC)c(Cl)c2)c(=O)c2c1nc(CO)n2CCC | – | ? | – | – | – | –
COC(=O)c1ccc2nc(NC(=O)CN3C(=O)CCC3=O)sc2c1 | – | ? | – | – | ? | –
N#C/C(=C\c1ccc(N2CCOCC2)o1)C(=O)Nc1ccc(O)cc1 | -55 | 29µM | – | – | ? | –
COc1ccc(-n2ncc(Cl)c(Cl)c2=O)cc1 | -107 | 2.9µM | 2µM | – | 4.1µM | ?
C(=N\Nc1ncnc2sc3c(c12)CCC3)/c1ccncc1 | – | ? | 10µM | – | ? | 20µM
CCn1cc(C(=O)O)c(=O)c2cnc(N3CCN(C(=S)NC(=O)c4ccc(Cl)cc4)CC3)nc21 | ? | – | 1µM | – | – | –
CCCCCNC(=O)c1ccncc1 | · | · | · | – | · | ·
CNc1nnc(SCc2nnc(-c3ccccc3Br)o2)s1 | · | · | · | – | · | ·
SMILES | IL-1B inflam inh | TDP1 cell noCPT | RORg inh | LDHA block | TDP1 cell CPT | Gal4-VP16 FLuc
COc1cccc(NC(=O)CN(C)CC(=O)Nc2ccc(C)c([N+](=O)[O-])c2)c1 | – | 10.3µM | ? | – | ? | ?
COC(=O)C1(NC(=O)c2ccc3c(c2)OCCCO3)CCCCC1 | · | · | · | – | · | ·
Cc1c(C)c2ccc(O)c(CN3CCCC3)c2oc1=O | – | – | – | – | – | –
Cc1cc(C)c2cc(C(=O)NC3CCN(S(C)(=O)=O)CC3)[nH]c2c1 | · | · | · | – | · | ·
Cc1ccc(NC(=S)N(CCN(C)C)C(C)c2ccco2)c(C)c1 (stereo unspecified) | – | ? | – | – | ? | –
Cc1ccc(S(=O)(=O)N2CCCC2CNC(=O)c2ccccc2)cc1 (stereo unspecified) | – | – | · | – | ? | ·
COc1cc(/C=N/Nc2nc3ccccc3o2)cc(OC)c1O | – | – | ? | – | ? | ?
Cc1n[nH]c(=S)n1/N=C/c1ccc(OCc2ccc(Cl)cc2)cc1 | – | ? | 5.6µM | – | ? | –
Cc1cccc(Cn2c(NCCCN3CCOCC3)nc3c2c(=O)[nH]c(=O)n3C)c1 | · | · | · | – | · | ·
COc1ccc(C)cc1NC(=O)CNC(=O)NOCc1ccccc1 | · | · | · | – | · | ·
CN(CC(=O)Nc1cccc(F)c1)CC(=O)Nc1ccccc1[N+](=O)[O-] | – | 11.6µM | – | – | 23.1µM | –[10 µM]
CC(=O)c1ccc(N2CCN(c3ncnc4onc(C)c34)CC2)cc1 | · | 5.8µM | · | – | 4.1µM | ·
CCCC(=O)Nc1ccccc1C(C)CC (stereo unspecified) | · | · | · | – | · | ·
N#CCCn1cc(C(=O)N2CCCCC2)c(-c2ccc(Cl)cc2)n1 | · | · | · | – | · | ·
COc1ccccc1NC(=S)NNC(=O)c1nn(C)c(C)c1Br | – | ? | – | – | ? | –
COc1ccc(OCCN(C)C(=O)c2cccc(S(=O)(=O)N(C)c3ccccc3)c2)cc1 | ? | 18.4µM | · | – | 11.6µM | ·
O=C(c1ccc(COc2ccccc2Cl)o1)N1N=C(C(F)F)CC1(O)C(F)F (stereo unspecified) | ? | 16µM | – | – | 23µM | ?
Oc1ccccc1Oc1ccc2nnc(-c3ccc(Br)cc3)n2n1 | · | · | · | – | · | ·
COc1ccc(C(=O)ON=C2C=C(C)C(=O)C(C)=C2)cc1 | ? | 23µM | – | – | 13µM | –
COc1cc2c(cc1OC)CN(C1CCC(C(C)(C)C)CC1)CC2 (stereo unspecified) | · | 21µM | · | – | ? | ·
CCCCC(=O)N(C)c1c(C)nc2ccc(C(=O)N(C)Cc3ccco3)cn12 | – | – | · | – | – | ·
C[C@H](CO)N1C[C@H](C)[C@@H](CN(C)C)Oc2c(NC(=O)CCC(F)(F)F)cccc2C1=O | – | – | · | – | – | ·
Cc1ccc(Cc2sc(N)nc2C)cc1 | · | · | · | – | · | ·
Cc1ccc(C(=O)Nc2cc3ccccc3oc2=O)cc1 | – | 3.7µM | 1.6µM | – | 2.1µM | ?
CC(=O)NCc1ccc(C(=O)OC/C=C/c2ccccc2)cc1 | · | · | · | – | · | ·
CCOc1ccc(CNCCN2CCCC2)cc1 | – | 20.6µM | – | – | ? | –
COC(=O)COc1ccc(C2NC(=O)NC(c3ccccc3)=C2C(C)=O)cc1Br (stereo unspecified) | -71.2 | – | – | – | – | –
O=C(c1ccc2c(c1)N(Cc1cccc(Cl)c1)C(=O)c1ccccc1S2(=O)=O)N1CCN(c2ccccn2)CC1 | – | 13µM | – | – | ? | –
O=C(O)CCNS(=O)(=O)c1cccc(C(=O)O)c1 | · | · | · | – | · | ·

Screens (PubChem BioAssay)
